Bioassay records: PubChem BioAssay, National Center for Advancing Translational Sciences (NCATS)
Only some compounds are listed: those with a hit (about 5.8% of all), similar ones and a draw of the others.
SW480 rerep – A quantitative high throughput screen for small molecules that induce DNA re-replication in SW480 colon adenocarcinoma cells; SW480 DNA re-replication, Hoechst DNA content imaging, 48 h; Potency, µM (highest dose often 46.1 µM), without a hit: at the highest dose re-replication activation, usual class: activators; 340,000 compounds, 1.8% hits; AID 624297, 2012; also: % of control where 0% means no effect; nearly all actives have a fitted effect of over 55% in size
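Image-based read-out: total Hoechst fluorescence of nuclei (405 nm excitation, 500-530 nm emission), with hits raising the fraction of high-intensity nuclei. SW480 colon cells incubated 48 hr with compounds at 37 C.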
KB-V1 MDR tox – qHTS assay for MDR1-selective chemotherapeutics: Primary screen using the drug-selected MDR subline cells KB-V1 | 400,000 compounds, 3.4% hits | KB-V1 MDR cells viability, CellTiter-Glo, 72 h | Potency, µM (doses to about 46.1 µM), actives largely listed as cytotoxic | AID 1347076, 2019; also: % is scaled to controls: 0 for no effect and ±100 for the full control effect; nearly all actives have a fitted effect of over 60% in size
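Luminescent ATP read-out (CellTiter-Glo, 10 min) measures survival of drug-selected KB-V1 MDR cells after 72 h, 37 degrees C compound exposure. Medium: phenol-red-free DMEM, 10% FBS. Values from fitted concentration-response curves.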
PINK1 expr mod – A Quantitative High throughput Screen to Identify Chemical Modulators of PINK1 Expression. PINK1 immunofluorescence, high-content cytometry, 24 h. 410,000 compounds, 0.2% hits. AID 624263, 2012. Potency, µM (top dose mostly 76.6 µM), inactives show at the top dose activation (PINK1 increase), most hits filed as activators; active = well fitted activation curve with a large enough effect; inconclusive = small, poorly fitted or top-dose-only effect; cell line not stated here; also: % of control where 0% means no effect; nearly all actives have a fitted effect of over 65% in size
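Measures PINK1 amount and localization on or inside mitochondria by immunofluorescence. Stable cells get compounds at 5 concentrations for 24 hours before fixation and staining; CCCP controls included.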
12-LOX inh – Primary qHTS assay for inhibitors of human arachidonate 12S-lipoxygenase (ALOX12): Round 2; Polyunsaturated fatty acid lipoxygenase ALOX12 (Homo sapiens), P18054; purified 12hLO, xylenol orange hydroperoxide absorbance; Potency, µM (highest dose often 108 µM), without a hit: at the top dose activity change, negative = inhibition, most hits filed as inhibitors; 580,000 compounds, 1.1% hits; AID 1671190, 2021; also: % is scaled to controls: 0 for no effect and ±100 for the full control effect
Target sequence (P18054 whole entry, looked up): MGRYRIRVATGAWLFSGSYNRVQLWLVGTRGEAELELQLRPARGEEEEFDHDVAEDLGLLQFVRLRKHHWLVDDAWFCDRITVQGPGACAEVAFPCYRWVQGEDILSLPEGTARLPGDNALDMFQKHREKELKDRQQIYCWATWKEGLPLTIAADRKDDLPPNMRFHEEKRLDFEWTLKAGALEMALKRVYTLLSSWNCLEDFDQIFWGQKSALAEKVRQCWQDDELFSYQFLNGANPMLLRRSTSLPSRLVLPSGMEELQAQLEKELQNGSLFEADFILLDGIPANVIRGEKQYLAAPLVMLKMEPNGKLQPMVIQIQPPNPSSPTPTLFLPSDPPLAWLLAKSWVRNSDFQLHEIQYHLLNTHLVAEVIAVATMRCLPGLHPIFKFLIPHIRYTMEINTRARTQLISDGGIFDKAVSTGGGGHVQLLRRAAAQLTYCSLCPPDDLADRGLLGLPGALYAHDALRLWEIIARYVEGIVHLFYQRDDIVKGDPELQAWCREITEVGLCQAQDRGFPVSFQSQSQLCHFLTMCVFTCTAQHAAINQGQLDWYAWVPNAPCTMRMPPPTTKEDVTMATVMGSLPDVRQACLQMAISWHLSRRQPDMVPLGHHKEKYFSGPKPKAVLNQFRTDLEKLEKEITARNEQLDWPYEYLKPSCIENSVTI
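Purified human 12hLO at 150 nM in 25 mM Hepes, 0.01% Triton X-100, pH 7.0, preincubated 15 min at room temperature with compound. Reaction started with 40 uM arachidonic acid, 30 min at room temperature. Hydroperoxide measured by Fe-xylenol orange, 573/405 nm absorbance ratio.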
KB-3-1 tox – qHTS assay for MDR1-selective chemotherapeutics: Primary screen using the parental adenocarcinoma cell KB-3-1; 400,000 compounds, 1.4% hits; Potency, µM (titrated, usually from 46.1 µM), most hits filed as cytotoxic; KB-3-1 viability, CellTiter-Glo ATP luminescence, 72 h; also: % is scaled to controls: 0 for no effect and ±100 for the full control effect; nearly all actives have a fitted effect of over 60% in size
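Cytotoxicity measured as CellTiter-Glo luminescence after 72 h at 37 C. Compound titrations were pinned onto drug-naive KB-3-1 parental adenocarcinoma cells grown in DMEM with 10% FBS, and normalized data fitted to concentration-response curves.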
MCF10A rerep – A quantitative high throughput screen for small molecules that induce DNA re-replication in MCF 10a normal breast cells; AID 624296, 2012; Potency, µM (doses to about 46.1 µM), without a hit: at the highest dose activity, positive = re-replication, actives largely listed as activators; MCF 10A DNA re-replication, Hoechst nuclear intensity, 48 h; 350,000 compounds, 2.9% hits; also: % of control where 0% means no effect; nearly all actives have a fitted effect of over 50% in size
An asterisk follows results filed as active; i = inactive; ? = inconclusive; . = no result shown; [ ] = dose if it differs, or a comment. Unless noted, calls follow the shape of the dose curve; as a rule, active = well fitted curve in the direction sought with a large enough effect; inconclusive = small, poorly fitted or top-dose-only effect, or another doubt; inactive = no such curve, though single readings can be large; an effect the other way counts as inactive or inconclusive. Potency is read from the fitted curve at half-maximal effect.

SMILES | SW480 rerep | KB-V1 MDR tox | PINK1 expr mod | 12-LOX inh | KB-3-1 tox | MCF10A rerep
CCc1oc2ccccc2c1C(=O)c1cc(I)c(O)c(I)c1 | 7.9% | . | . | 12.8µM* | . | 3.76µM*
CCc1ccccc1NC(=O)C(=O)c1c[nH]c2ccccc12 | . | . | . | -29.7% | . | .
O=S(=O)(Nc1ccc2oc(-c3ccccc3)nc2c1)c1ccccc1 | ? | i | -2.9%[38.3 µM] | 2.1% | i | 20.6µM*
COc1cccc(N=Cc2ccc(N(C)C)cc2)c1 | . | . | . | -28.0% | . | .
CCOC(=O)c1cc(C(=O)NN)c(C)nc1C | ? | i | 3.3% | 0.2% | i | 6.7%
COc1ccc(C(=O)C[n+]2ccc(N(C)C)cc2)cc1 | ? | i | 1.3% | 221.5% | 5.17µM* | ?
Cc1c(C#N)c(NC(=O)CSc2nnnn2CC2CCCO2)n(C2CCCC2)c1C (configuration not stated) | . | . | . | -2.2% | . | .
Cc1cc(SCC(=O)O)c(C)cc1Br | . | . | . | -88.6% | . | .
CCN1CCN(c2ccc(N3CCN(S(=O)(=O)c4cccc([N+](=O)[O-])c4)CC3)nn2)CC1 | . | i | 0.4% | -12.1% | i | .
O=C(OCC(=O)N(Cc1ccccc1)C1CCS(=O)(=O)C1)c1n[nH]c2ccccc12 (configuration not stated) | . | . | . | -60.2% | . | .
CCCCCCCCCCS(=O)(=O)N/N=C/c1ccccc1[N+](=O)[O-] | . | . | . | -1.0% | . | .
c1ccc(-c2cn(-c3ccccc3)c3ncnc(N4CCCCC4)c23)cc1 | 22.1% | i | ? | 3.3% | i | 16.4µM*
CCc1c(C)c2ccc(OCC(=O)c3ccccc3)cc2oc1=O | . | . | . | 14.2% | . | .
CCOc1ccccc1N(CC(=O)Nc1ccccc1F)S(=O)(=O)c1ccccc1 | ? | ? | 9.3% | 6.2% | i | 0.581µM*
COC(=O)/C(=C\Nc1ccc(Cl)cc1Cl)NC(=O)c1ccc(Cl)cc1Cl | 18.8% | ? | 1.2% | -4.2% | ? | 11.6µM*
COc1ccc(CN2CCC[C@]3(N[C@H](c4ccc(C(F)(F)F)cc4)[C@@H]4C(=O)N(Cc5ccccc5)C(=O)[C@@H]43)C2=O)cc1 | . | i | 0.2% | ? | i | .
Cc1nc2ccccc2nc1COC(=O)c1cnc2ccccc2n1 | . | . | . | 14.5% | . | .
C/C(=N/NC(=O)c1cc(O)c(O)c(O)c1)c1ccc([N+](=O)[O-])cc1 | 4.5% | i | -0.9% | ? | i | 0.7%
CCOc1ccc(-c2n[nH]c(C)c2-c2ccccc2OC)c(O)c1 | ? | i | 5.5% | 39.1% | ? | 12.6µM*
Oc1ccccc1-n1c(-c2ccccc2)ccc1-c1ccccc1 | 14.0% | i | 11.2% | ? | i | 20.6µM*
CN1CCCCc2c1nc1ccccc1c2N (tested in a mixture with another compound) | -13.3% | i | 6.3%[38.3 µM] | -22.7% | i | 5.7%
Cc1ccc(-n2nc3c(c2NC(=O)c2cccs2)CS(=O)(=O)C3)c(C)c1 | -6.0% | i | -0.3% | -12.6% | i | 2.5%
CN(Cc1ccccc1)Cc1nc2c(n1Cc1ccccc1)C(=O)N(CC1CC1)CCN2 | . | . | . | 87.2%[176 µM] | . | .
CCOCCCNc1nc2c(c(=O)n(C)c(=O)n2C)n1Cc1ccc(Cl)cc1Cl | . | . | . | 8.5% | . | .
CCSc1nnc(NC(=O)CSc2nc3c(c(=O)n2CC)SC(C)C3)s1 (configuration not stated) | -2.4% | 2.59µM* | 2.9% | 0.0% | 6.51µM* | 9.5%
SMILES | SW480 rerep | KB-V1 MDR tox | PINK1 expr mod | 12-LOX inh | KB-3-1 tox | MCF10A rerep
CN=C1S/C(=C\c2cc(C)n(-c3ccccc3F)c2C)C(=O)N1C | 3.8% | i | 13.4%[38.3 µM] | ? | i | 20.6µM*
CCN1CCC(NC(=O)C2CC(C)=C(C)CC2C(=O)O)CC1 (configuration not stated) | . | . | . | -26.7% | . | .
O=C(Nc1ccc(-c2nc3ccccc3o2)cc1)c1ccc(N2C(=O)C3C4C=CC(C4)C3C2=O)cc1 (configuration not stated) | 10.6% | 4.11µM* | . | -13.5% | i | ?
O=Cc1cc(Br)cc(Cl)c1O | . | . | . | 44.7µM* | . | .
COc1cccc(NC(=S)N2CCn3cccc3C2c2cccnc2)c1 (configuration not stated) | -8.3% | i | 0.5% | 0.0% | i | 5.2%
OC(CN1CCOCC1)CN(c1ccccc1)c1ccccc1 (configuration not stated) | -7.5% | 14.6µM* | -2.7% | ? | i | 16.3%
Cn1c(NCc2cccnc2)nc2c1c(=O)n(Cc1ccccc1F)c(=O)n2C | -8.0% | 14.6µM* | 4.6%[38.3 µM] | 0.0% | ? | -4.2%
O=C(Cn1nnc(-c2ccc(CN3CCOCC3)cc2)n1)Nc1nc(-c2ccccc2)cs1 | 6.6% | 18.4µM* | 7.7%[38.3 µM] | -21.1% | i | 8.9%
CC1CN(Cc2ccc(Cl)cc2Cl)CC(C)O1 (configuration not stated) | -3.6% | i | 0.6% | 0.631µM* | i | 16.0%
COc1ccc(CNC(=O)C2CCN(C(=O)c3ncn4c3COC(c3ccccc3)C4)CC2)cc1 (configuration not stated) | . | . | . | 13.1% | . | .
CC1(Cc2cccc(F)c2)C(=O)Nc2ccc(S(=O)(=O)NC3CCCCC3)cc21 (configuration not stated) | . | i | 0.0% | -5.7% | i | .
CS(=O)(=O)N1CCN(c2ccccc2NC(=O)c2ccc([N+](=O)[O-])o2)CC1 | 2.3% | ? | 0.0% | 2.0% | i | ?
COc1ccc(CCNC(=O)C(=O)NCC2CCCN2S(=O)(=O)c2ccccc2)cc1 (configuration not stated) | 4.61µM* | i | -0.4% | -2.9% | i | ?
CCOc1ccc(CN(C(=O)c2ccccn2)c2ccc(OC)c(Cl)c2)cc1 | ? | ? | 9.5% | -1.1% | ? | 23.1µM*
CC(Oc1ccc(C(=O)c2ccccc2)cc1)C(=O)N1CCOCC1 (configuration not stated) | -2.2% | i | 6.3% | -10.0% | i | 1.6%
O=C(Nc1ccc2c(c1)OCCCO2)c1ccccc1SCc1cccs1 | . | . | . | 15.8µM* | . | .
CNc1cccnc1C=NNC(N)=S | 0.92µM* | ? | -6.2% | 0.8% | ? | 28.1%
CCOc1cc(NC(=S)NCC2CCCO2)c(OCC)cc1NC(=O)c1ccccc1F (configuration not stated) | -1.9% | ? | 1.1% | 39.8µM* | i | ?
O=C(NCC1CCCCC1)C1CCCN(C(=O)NC2CCCCC2)C1 (configuration not stated) | -0.5% | 4.11µM* | -4.5% | -1.6% | ? | 7.2%
Cc1ccc(N(Cc2ccccc2)C(=O)c2cccc(F)c2)cc1 | 7.4% | i | 7.2% | . | i | 0.4%
O=c1cc2c(n[nH]1)-c1ccccc1CC2 | -12.7% | ? | -3.0% | 3.6% | 1.3µM* | -1.9%
CN1C[C@@H](NC(=O)Nc2ccccc2)C[C@H]1c1nc(-c2ccccc2)no1 | . | . | . | 28.2µM* | . | .
